In PubChem BioAssay AID1508600 (Functional Genomics Laboratory (NCATS/FGL), 2020):
The campaign covered roughly 53,000 sequences. About 3,700 (7%) were called active. This is one part of a sample in which actives are shown more often than they occur. Values without a mark were called inactive.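 The calls were made as follows: active = gene knockdowns whose robust z-score for IL-1 alpha signal is at least 2 or at most -2, so actives lie on both sides; inactive = the rest.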

Assay: Components of the Cytosolic LPS Sensing Pathway: Gene Identification via Genome-wide siRNA Screen;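 also: robust z of the log signal after scaling to non-targeting control siRNA wells of the plate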
Details: RAW264.7 macrophages, IL-1a HTRF, actives lie on both sides, screened at 100 nM (by protocol), cells primed 5 h with Pam3CSK4 first
In short: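 Three distinct siRNAs per gene were tested singly at 100 nM in RAW264.7 macrophages. Following Pam3CSK4 priming and 24 hour LipidA transfection, IL-1a secretion was read by HTRF.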

| Sequence | z-score |
| --- | --- |
| GGUCCAUAACUUGUGUGCUTT against 3300002I08Rik | -0.462 |
| CCCAUUAGAUGCUGAAUAUTT against Stmn1 | 0.139 |
| GGCAGGUUUUUGAACUGGUTT against Olfr725 | 2.28 (active) |
| GGUUCACAUCCUCCUCAGATT against Twist2 | 1.08 |
| GGAGAAUCUGGUCUGGGUATT against Septin4 | 1.04 |
| GCCCUAUAUAUCAUUCUAGTT against Rhoa | 1.12 |
| GGUAUCAGAGCUGUGUUCUTT against Cpped1 | -1.48 |
| GGAGCAUAGAAAAGACAAUTT against Grk2 | 2.69 (active) |
| GGCUAAAGAGUCCUCGGUGTT against Serpina5 | 0.594 |
| GGGACAGUUGACUUUUUAUTT against Cntn4 | 0.147 |
| GGAUUUUAAACAAAAGACCTT against Stard13 | 0.718 |
| CCUAUAUGACAAAAGACAGTT against Glra2 | -0.168 |
| CCCAUCCAAUGCUUAUGUGTT against Scg5 | -0.421 |
| GCCAAAAAGUGUGUGUUGGTT against Olfr731 | 0.0799 |
| GGUUCAGACAACUCAGUGGTT against Pbx1 | 0.813 |
| GGAGGAGAGGUACAAGAUGTT against Pcyt2 | -0.804 |
| GGACCUGAAUUCCACUCCUTT against Socs1 | -0.147 |
| GGAAGAGUGUCUAAAUGUATT against Cbwd1 | 0.849 |
| GGUACUUUCCUUUCGAUGCTT against Skint10 | -0.524 |
| CCGUUACCUUUUAAGCCUGTT against Socs6 | -1.2 |
| CCGUUUUGUCUGAAUUCCCTT against 4930515G01Rik | -2.14 (active) |
| GGAUACCCUGCUUCCAAAATT against Hpd | 2.23 (active) |

| Sequence | z-score |
| --- | --- |
| GGAAGGUACCAGGUGAUUGTT against Nmnat3 | -1.89 |
| CGGAAUGUAGGACACGAAUTT against Ltb | -0.267 |
| GCGUGAACACCUGAGGAUUTT against Rchy1 | -0.323 |
| GCGAGGUGUCUCUAUCAACTT against Mrpl11 | 3.37 (active) |
| GGAAAGAGCUUUUUAUUGUTT against Zfp235 | 0.145 |
| CCUGCUCUCCUCAUUAUGUTT against Rnls | -0.115 |
| GCAUCUUAGGCAUUGCUAGTT against Pcna | -0.156 |
| GGCUGAGAAACUGGAUGAATT against Rem1 | -0.143 |
| GGUUCAAAGGUGAUGGUGUTT against Dab2 | 0.273 |
| GGCAUACUUGUACCGCUAUTT against Mmp9 | -0.35 |
| UGUUGUUUUACCUGUGCCUTT against Gm10283 | -1.14 |
| CCACUUCCGAUGAGCCAGATT against Mrps10 | -3.31 (active) |
| GGAAGACUUCGUGUUGACATT against Proz | 0.223 |
| GGUGAUGUAUGUUACGCUGTT against Srsf1 | -0.00436 |
| GCCUCGUGAAUAAUUGAAATT against Ddt | 0.967 |
| GCUACAACCUUGAGAAACUTT against Duoxa2 | 0.706 |
| GGAAAUGCCAUAGUCCUAUTT against Mrgprb5 | -2.54 (active) |
| GCCACUGUGUGGAAUAAAUTT against Cblif | 0.727 |
| GGCCAGCAGACUAUUUAUUTT against Derl1 | 0.304 |
| GGCCACAGUAAUGGGAAAUTT against Cga | -0.208 |
| GGUGAGAUGGUUCAACAUGTT against Olfr77 | 1.7 |
| CGAAGGUCAAACAGUUUGATT against Stxbp6 | -0.558 |

| Sequence | z-score |
| --- | --- |
| GGAACCAAGCCAUGAUUUUTT against Mrgprb2 | 0.646 |
| CGGCAUGAGCAGUUUAUAUTT against Col19a1 | -1.04 |
| GCUAGGAGAACCUACAUACTT against Adcy4 | -0.368 |
| GCCUUGUUUAUAUGCCCAATT against Olfr592 | 0.0232 |
| GGAGAAACUCUUCAGGCUUTT against Tceal8 | -2.19 (active) |
| GGACCCUUAGGAAAUGUGCTT against S100a10 | -1.13 |
| GCGUGAGAGAUACCGCCAUTT against Gnai2 | -0.847 |
| CGUUAACUCUCGGACGAUCTT against Fitm1 | 0.576 |
| GGACAUUUUUAUGCACAAUTT against Il1rl2 | 1.76 |
| GGAAACACAAGUUCUAGGUTT against Gpx3 | 0.735 |
| GCAUUACACUUAACUGACGTT against Zfp652 | -1.28 |
| GUGCUCUAUGUCUUCACUGTT against Ltb4r2 | -1 |
| GGGAACAAGUUGAGCUACUTT against Ebp | -0.0574 |
| GGGUGACCUUUACGUCUUCTT against Reep1 | 0.0877 |
| GGAGAAGAAGCUGGACCAGTT against Atp5o | 0.348 |
| CCGCUAGACAAAUUUUGCCTT against Slc6a2 | 1.45 |
| GGAGCGAGAAGCUUUAGAATT against Ubxn1 | 0.61 |
| GCAGCUUUAGGUCCAUUCGTT against Pkd2l2 | -0.696 |
| GGAAGAGGAGGAGUACAAGTT against Fnbp1 | -0.0804 |
| GUAUGACCAGAAGAAAAAGTT against Lrrc72 | -2.19 (active) |
| GCUAUUGACAUAAUGAGGCTT against Nfe2l3 | -1.41 |
| GCAAGCACGUCAGAAUCUCTT against Pln | 2.32 (active) |

| Sequence | z-score |
| --- | --- |
| CGUACUCCAACAACACUUUTT against Pdzd8 | -0.503 |
| GGAAGAAAAGGCUUCUCUUTT against Ube3c | -0.00788 |
| GGUACAAUGAAAGUCUCACTT against Cnot6 | -0.0743 |
| GGAUCUUUGCUACAAAAACTT against Fhl5 | 0.48 |
| CCCACUACUGUAAGACAUGTT against Trim46 | 0.614 |
| GGAGUAGCAGAGCUUCUGGTT against S100a8 | 0.642 |
| GCCGUUUUAUUCACGUGAATT against Erp27 | -1.36 |
| GGGCUUUCACACAAUCCCUTT against Kcns1 | -0.362 |
| CCAUAGUUGAUGGAAGAUATT against Shld2 | -0.847 |
| GCACAUUUGGACAACCAAUTT against AU018091 | -0.973 |
| GCAACUUACUUGAUCUGAATT against Ap2b1 | -0.292 |
| GGCCAUACGCAAGCUCAAGTT against Rtl5 | -2.96 (active) |
| GGAAACAAAUGAGUGCCUGTT against Bloc1s5 | 2.02 (active) |
| GGCUGCACAAACAUGGUUCTT against Pard6a | -0.146 |
| CCCACAUCAUUGAGAUUCUTT against Olfr1508 | -1.25 |
| GGUCUUUUCUAUUAUGGGATT against Strc | 1.22 |
| GGGAGGGAAUAGUCAAAAATT against Timm17b | 0.909 |
| GGAGGUCAUCAACGUGCUATT against Nucb1 | -0.339 |
| GGAUGUGUUACUUACCAAATT against Map4 | 0.607 |
| GGACAUUUUAAUGUGCUCATT against Erlin2 | 0.0602 |
| GGAGUUCAGGAAAAUUCUUTT against Fsd1l | 0.0551 |
| GGUGGCUAUAACAGAGCCUTT against Rdh18-ps | 0.173 |

| Sequence | z-score |
| --- | --- |
| CCUGCAUACGAAGUACAUATT against Bsg | 2.75 (active) |
| GGACUUGAAAGACGAGAUATT against Cyp19a1 | 0.31 |
| CGUGGGCCUAUGCUUGUCATT against Tsc1 | 0.32 |
| CCAGAGUAAUUCAUCAUACTT against Agxt | 0.172 |
| GGCCAAGUUCCAUAUCACCTT against Eefsec | 0.46 |
| GGAAAAUCUCCGUUGUCUCTT against Acin1 | -2.76 (active) |
| GCUCGAAGAAAGGCCCUGATT against B430306N03Rik | -0.509 |
| GGACUUCAACAACUGCUCUTT against Polr1a | 2.28 (active) |
| GGAUUUGUGUCCAUCGUGCTT against Olfr66 | 0.00905 |
| GGAUCUGUUACUCUGAUACTT against Pias4 | 0.847 |
| GGCCAAGUUUGACAAGGAATT against Nap1l5 | 2.32 (active) |
| GCCUAAUGCCAACUCACAATT against Samd7 | -1.49 |
| GGCUUUCAAGACACUUCUUTT against Ccl6 | -1.6 |
| GCCAGUAACCAGAAAAUUGTT against Sycp3 | -2.01 (active) |
| GGUAAAUGUGAAUGUAAGGTT against Ntn4 | 0.73 |
| GGACUAGCAAGCUCUUCAGTT against Fancd2 | -0.578 |
| GGUUCCACUCAACUGAAGATT against Actl7b | -0.123 |
| GGUUUGAGAAAUUGGACAUTT against Pou6f1 | 3.72 (active) |
| GGGAAAGGGUUUUUUAUUCTT against Slc1a1 | -0.177 |
